Results published in PubChem BioAssay AID429 (Emory University Molecular Libraries Screening Center, 2006).
Hit rate of the full screen: of about 64,000 compounds, about 220 (0.34%) were called active. Shown is part of a subset that was picked to be rich in actives. Values without a mark were called inactive.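 How the source made its calls: active means inhibition above 50%; inactive means the rest.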

Molecular target: Heat shock protein HSP 90-alpha (Homo sapiens) (UniProt P07900)
Assay: Hsp90 geldanamycin-site probe displacement – cell lysate, fluorescence polarization, NCI-N417 lysate, primary screen (AID 429);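 further: 0% = tracer plus lysate wells and 100% = tracer alone without lysate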
Settings: NCI-N417 lysate Hsp90, Cy3B-geldanamycin FP displacement; at 30 µM; active compounds read high

Row | SMILES | inhibition
1 | O=C(CC1N=C2c3ccccc3N=C(SCc3ccccc3Cl)N2C1=O)NCc1ccco1 (configuration not stated) | -7.5%
2 | CS(=O)(=O)c1ccc2nc(NC(=O)CN3CCCCCC3)sc2c1 | -0.64%
3 | CC(C)(C)c1ccc(NC(=O)NCc2ccco2)cc1 | -5.65%
4 | CCOC(=O)CSC1=C(C#N)C(c2sccc2C)CC(=O)N1 (configuration not stated) | -2.64%
5 | Oc1cc2c(cc1O)CN(C(=S)NCCc1ccc(Cl)cc1)CCC2 | 77.6% (active)
6 | C=CCNc1ncnc2ccc(Br)cc12 | -2.85%
7 | O=C(NC1CCCCC1)N1CCc2[nH]c3ccccc3c2C1 | -4.69%
8 | CCCCCC(O)c1cccc(OCc2ccc3ccccc3n2)c1 (configuration not stated) | 5.96%
9 | O=c1cc(-c2ccccc2)[nH]c2nc(Cl)ccc12 | -1.33%
10 | O=C(Nc1nccs1)C1CCCN1S(=O)(=O)c1cccc2cccnc12 (configuration not stated) | -1.15%
11 | C=CC1(C)CC(=O)C2(O)C(C)(O1)C(OC(C)=O)C(O)C1C(C)(C)CCC(O)C12C (configuration not stated) | -0.45%
12 | CC(=O)N1CCC(C(=O)Nc2nc(-c3ccccc3)ns2)CC1 | -2.79%
13 | O=C(Nc1nsc(-c2ccccc2)n1)c1ccncc1 | 1.14%
14 | CC(=O)C1=C(O)C(=O)N(c2ccc(S(N)(=O)=O)cc2)C1c1ccccc1F (configuration not stated) | -1.25%
15 | O=C(Nn1cnc2ccccc2c1=O)c1ccc(F)cc1Cl | -2.64%
16 | CC1Cc2ccccc2N1C(=O)CSc1nnc(-c2ccc(S(=O)(=O)N3CCCCC3)cc2)o1 (configuration not stated) | -0.41%
17 | OC[C@H]1O[C@@H](n2cnc3c(N[C@H]4CC5CCC4C5)ncnc32)[C@H](O)[C@@H]1O (some centres not stated) | -1%
18 | COc1ccc(C(=O)NCc2cn3ccccc3n2)cc1 | 2.11%
19 | CCCC(C(=O)NCc1ccco1)N(C(=O)CNS(=O)(=O)c1ccccc1)C1CCCC1 (configuration not stated) | -1.3%
20 | COc1cc(C2C(C(=O)Nc3ccc(F)cc3)=C(C)Nc3nc(CCCO)nn32)cc(OC)c1OC (configuration not stated) | -1.54%
21 | Cc1noc(C)c1C(=O)NC(C)c1ccc2c(c1)OCO2 (configuration not stated) | -9.41%
22 | Cc1ccc(C(=O)O)cc1S(=O)(=O)NCC1CCCO1 (configuration not stated) | 77.4% (active)
